26 molecules from PubChem BioAssay AID1851 (National Center for Advancing Translational Sciences (NCATS), 2009) can be followed below.

Screen size: about 16,000 compounds; about 2,600 (16%) were called active. Another 20% or so got no clear call; they are omitted. The sample holds actives, similar compounds and a random draw of the others, so the mix is not that of the screen. The call rests on the fitted dose curve; in most records, active means well fitted curve in the direction sought with a large enough effect; inconclusive means small, poorly fitted or top-dose-only effect, or effect the other way; inactive means no such curve, though single readings can be large or run the other way. The source holds several records for some structures; these can differ, active in one and inactive in another.
On the % scale 0 is the no-effect control and ±100 the full control effect.

The target of this test is Cytochrome P450 2D6 (Homo sapiens) (UniProt P10635). In words: Cytochrome panel assay with activity outcomes. The conditions noted are these: recombinant CYP, pro-luciferin dealkylation, luminescence, p450-cyp2d6; series mostly up to 57.1 µM.
Cytochrome P450 2D6 (Homo sapiens), sequence (P10635 whole entry, looked up): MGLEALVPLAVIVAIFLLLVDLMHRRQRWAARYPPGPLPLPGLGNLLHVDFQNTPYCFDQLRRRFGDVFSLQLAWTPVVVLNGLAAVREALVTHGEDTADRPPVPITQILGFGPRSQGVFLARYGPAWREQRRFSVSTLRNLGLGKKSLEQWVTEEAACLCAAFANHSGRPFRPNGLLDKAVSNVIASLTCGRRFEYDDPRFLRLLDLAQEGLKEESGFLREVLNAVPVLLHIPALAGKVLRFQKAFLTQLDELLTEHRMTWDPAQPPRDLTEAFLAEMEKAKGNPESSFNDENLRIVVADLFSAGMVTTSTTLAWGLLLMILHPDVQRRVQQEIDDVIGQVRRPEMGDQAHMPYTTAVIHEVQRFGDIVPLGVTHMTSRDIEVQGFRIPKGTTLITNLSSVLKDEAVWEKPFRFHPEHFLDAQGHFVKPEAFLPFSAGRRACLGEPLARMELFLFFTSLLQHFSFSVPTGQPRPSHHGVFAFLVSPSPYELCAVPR
In the case of `CCN(CC)c1ncnc2c1ncn2[C@@H]1O[C@@H](COP(=O)(O)OP(=O)(O)C(Br)(Br)P(=O)(O)O)[C@H](O)[C@@H]1O`, the AC50 (in general, the concentration at which the activity in the assay is half-maximal) is “inactive”.
As for `CCN(CC)c1ncnc2c1ncn2[C@@H]1O[C@@H](COP(=O)(O)OP(=O)(O)C(Br)(Br)P(=O)(O)O)[C@H](O)[C@H]1O`, the AC50 was 631 nM (active).
Still for that read-out and setting: next, `CCCCn1c(O)c(C=NCCN2CCCCC2)c(=O)[nH]c1=O`: “inactive”; `COc1cc2c3cc1Oc1cc(ccc1O)C[C@@H]1c4c(cc(OC)c(O)c4Oc4cccc(c4)C[C@H]3N(C)CC2)CC[N+]1(C)C`: “inactive”.
Turning to `CC(C)[C@]1(O)[C@@H](OC(=O)c2ccc[nH]2)[C@]2(O)[C@@]3(C)C[C@@]4(O)O[C@@]5([C@H](O)[C@@H](C)CC[C@]35O)[C@]2(O)[C@]41C`, the activity, negative = inhibition is 9.77% [at 11.4 µM] (inactive).
In the case of `C[N+]1(C)CCO[C@](O)(c2ccc(-c3ccc([C@]4(O)C[N+](C)(C)CCO4)cc3)cc2)C1`, the activity, negative = inhibition is 6.78% [at 25.6 µM] (inactive).
`C[N+]1(C)C2CC[C@H]1CC(OC(=O)[C@@H](CO)c1ccccc1)C2` (stereo partly specified): the activity, negative = inhibition is 12% [at 11.4 µM] (inactive).
Regarding `CCCN(C/C=C\I)[C@@H]1CCc2ccc(O)cc2C1`, the AC50 was 15.8 nM (active).
Turning to `c1ccc2c(c1)-c1ccccc1C2N1CC2CCC(CC2)C1`, the AC50 was 3980 nM (active).
In the case of `CCOC(=O)[C@@H]1[C@@H]2c3ccccc3-c3ccccc3[C@H]2C[C@H]1O`, the activity, negative = inhibition was -5.13% [at 11.4 µM] (inactive).
As for `CCN1C[C@]2(COC)CC[C@H](O)[C@@]34[C@@H]5C[C@H]6[C@@H](OC)[C@H]5[C@](O)(C[C@@H]6OC)[C@@](O)([C@@H](OC)[C@H]23)[C@@H]14`, the AC50 result is “inactive”.
Still for that read-out and setting: next, `CCn1c(O)c(C(c2ccccn2)c2c(O)n(CC)c(=S)[nH]c2=O)c(=O)[nH]c1=S`: “inactive”.
`Cc1ccc(-c2nc3ccccc3c(=O)n2-c2ncccc2C)cc1`: the AC50 result is “inactive”.
The same measure, in the same setting: in the case of `CNC[C@H](O)c1ccc(O)c(OC)c1` it was “inactive”; in that of `Cn1c[n+](C)cc1C(O)c1ccccc1` (stereo unspecified), “inactive”; in that of `CCCN(CCC)C1Cc2cc(OC)c(OC)cc2C1`, 25.1 µM (active) and inactive.
Take `CC(=O)Nc1ccccc1C(=O)OCc1ccc(C(=O)c2ccccc2)cc1`: the AC50 entry was “inactive”.
On to `COC1=CC(=O)O[C@@H](/C=C\c2ccccc2)C1`, for which the AC50 entry was “inactive”.
In the case of `CCCN(CCC)[C@@H]1CCc2ccc(O)cc2C1`, the AC50 is 794 nM (active) and inactive.
Still for that read-out and setting: next, `O=[N+]([O-])c1ccc2nc(N3CCNCC3)ccc2c1`: “inactive”.
The same measure, in the same setting: next, `CN(C)[C@H]1C(=O)C(C(N)=O)=C(O)[C@]2(O)C(=O)C3=C(O)c4c(O)cccc4[C@@](C)(O)[C@H]3C[C@@H]12`: “inactive”.
Take `N#C/C(=C\c1ccc(O)c(O)c1)C(N)=S`: the AC50 result is “inactive”.
With `C(=NC12CN3CN(CN(C3)C1)C2)c1cccs1`, the AC50 entry was “inactive”.
As for `CC(C)CC(=O)C[C@H](O)C(Cl)(Cl)Cl`, the activity, negative = inhibition is 2.83% [at 11.4 µM] (inactive).
`CC(=O)N1CC[N+](C)(C)CC1`: the AC50 entry was “inactive”.
Same read-out and setting: next, `CN1Cc2c(ccc3c2OCO3)[C@@H]2[C@@H](O)Cc3cc4c(cc3[C@@H]21)OCO4`: 200 nM (active).
